Screening data deposited in PubChem by Sanford-Burnham Center for Chemical Genomics.
Sampled rows, rich in hits. Any-hit rate of the full collection: about 31%.
CYP2C9 act: activators of human CYP2C9. P11712. recombinant CYP2C9, luciferin-H conversion, luminescence; active compounds read high; factor 1 = untreated enzyme, 0 = blocked. activation factor at 5 µM. 96,000 tested, 1.4% active. AID 1024;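 active = activation factor of 2 or more for CYP2C9 at a 5 µM dose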;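 also: 0 = sulfaphenazole-blocked wells and 1 = vehicle-only wells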
CYP2C9 inh: inhibitors of human CYP2C9 | P11712 | CYP2C9 Supersomes, luciferin-H conversion, luminescence | inhibition, % at 5 µM | 96,000 tested, 20% active | AID 777;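 active = blocking of liver enzyme CYP2C9 beyond about 50% at 5 µM, limit read from the data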
CYP2C19 act: increases human CYP2C19 enzyme activity | activation factor at 5 µM | AID 1025 | 96,000 tested, under 10 active | recombinant CYP2C19, luciferin-H EGE luminescence; active compounds read high; 0 = fully inhibited enzyme, 1 = untreated enzyme | P33261;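 active = activation factor of at least 2 at 5 µM in the primary screen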;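 also: 0 = wells with 2.5 mM tranylcypromine and 1 = vehicle-only wells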
PLAP act: activates human placental alkaline phosphatase | P05187 | purified PLAP enzyme, luminescent substrate read-out; active compounds read high | activation fold at 20 µM | 96,000 tested, 1.2% active | AID 696; in the data active = activation fold above about 2
CYP2C19 inhib: inhibitors of human CYP2C19; P33261; CYP2C19 Supersomes, luciferin-H EGE luminescence, 30 min; inhibition, % at 5 µM; 96,000 tested, 21% active; AID 778;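 active = CYP2C19 inhibition above a set limit at 5 µM in the primary screen, cut at about 50% in these data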;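 also: plate controls were negative control wells for no effect and 2.5 mM tranylcypromine positive control for full effect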
The depositor's hits bear a star.

SMILES	CYP2C9 act	CYP2C9 inh	CYP2C19 act	PLAP act	CYP2C19 inhib
Nc1ccc(Cl)cc1/C(=N/O)c1ccccc1	0.4	56*	0.2	0.9	78*
O=C(Cn1nc(Cc2cccnc2)c2ccccc2c1=O)NCc1ccc(F)cc1	0.2	83*	0.4	1.3	58*
CCN(C(=O)c1cc2cc(OC)ccc2oc1=O)c1ccccc1	0.6	36	0.8	0.8	16
COc1cc(/C=N/c2oc(-c3ccccc3)cc2C#N)ccc1O	0.9	9	1.1	1.1	-9
O=S(Cc1cc(Oc2ccccc2)nc(-c2ccccc2)n1)c1ccccc1 (configuration not stated)	0.2	78*	0.2	1.3	84*
COc1cccc(CNC(=O)C2=C(C)C(=O)OC23CCC(C)CC3)c1 (configuration not stated)	0.7	25	0.1	1.1	91*
CCCSC1=C(C#N)C(c2ccccc2C)CC(=O)N1 (configuration not stated)	0.6	39	0.4	1.1	57*
C/C(Cl)=C/Cn1c(=O)c2c(nc(Br)n2Cc2ccccc2)n(C)c1=O	0.9	14	0.9	0.8	11
Cn1c(CNC(=O)c2ccc(F)cc2)nc2ccccc21	1.4	-38	0.3	1.2	72*
Nc1ccc2c(c1)C(=O)C(=O)c1ccccc1-2	0.1	87*	0	0.8	98*
OC(COc1ccccc1)CN1CCN(c2ncccn2)CC1 (configuration not stated)	0.9	5	0.7	0.8	28
COC(=O)c1ccc(NC2=CC(=O)CC(C)(C)C2)cc1	0.5	51*	0.7	1.1	29
CCn1c(=O)c(C(=O)NCc2ccccn2)c(O)c2ccccc21	1.5	-55	0.8	1.6	22
CCN1CCCC1CNC(=O)c1c(O)c2c([nH]c1=O)CCCC2 (configuration not stated)	1.3	-26	1.1	1	-10
CCCNC(=O)C1CCN(S(=O)(=O)c2ccc(-c3nn[nH]n3)cc2)CC1	0.2	83*	0.6	1.1	41
CCCCNC(=O)NC1C(NC(=O)NCCCC)N(C)C(=O)N1C (configuration not stated)	1	1	1.1	0.8	-8
Brc1ccc(-c2nnc(-c3ccccc3Br)o2)cc1	1.1	-10	1	1.2	-1
CCC(C)NC(=O)Cc1cn(C)c2ccccc12 (configuration not stated)	1.2	-19	0.4	1.2	60*
N#Cc1c(C(F)(F)F)cc(-c2ccco2)nc1SCc1ccncc1	0.1	92*	0.1	1	87*
CSCCC(NS(=O)(=O)c1ccc(Cl)cc1)C(=O)OCC(=O)NC12CC3CC(CC(C3)C1)C2 (configuration not stated)	0.4	61*	0.8	1.5	25
C/C(N)=C(/C#N)C(=O)COC(=O)CCSc1ccccc1Cl	1	0	0.4	0.9	64*
CCOC(=O)c1c(NC(=O)Cn2nc([N+](=O)[O-])c(Br)c2C)sc2c1CCC(C)C2 (configuration not stated)	1.2	-16	1.2	1.1	-15
Cc1cc(C(=O)OCC(=O)N2CC(C)CC(C)C2)c(C)o1 (configuration not stated)	0.8	16	0.5	1.5	55*
Cc1cc(-c2c(C)[nH]n(-c3ccc(Cl)cc3)c2=O)n(-c2ccc(Cl)cc2)n1	0.4	60*	0.9	1.1	8
O=C(/C=C/c1ccccc1)Nc1ncn[nH]1	0.9	12	0.8	1	17
SMILES	CYP2C9 act	CYP2C9 inh	CYP2C19 act	PLAP act	CYP2C19 inhib
c1coc(CN=C2NC(=NCc3ccco3)c3ccccc32)c1	0.6	40	0.4	1.3	55*
CC(=O)Nc1nonc1NC(=O)CSc1ncn[nH]1	0.8	18	1	1.4	4
O=C(Nn1cnnc1)c1ccc(F)c(S(=O)(=O)N2CCCCC2)c1	0.3	72*	0	1.2	99*
O=C(CCCOc1ccccc1)N1CCN(c2ccccn2)CC1	0.3	69*	0.2	1.4	80*
COc1ccc(C)cc1NC(=O)c1cc2ccccc2cc1OCC(=O)NCc1ccco1	0.5	47	0.9	0.8	15
CC1(C)Cc2ccccc2-c2nnc(SCC(=O)Nc3nc4ccccc4s3)n21	0.9	7	0.9	1.1	9
Cc1ccnc(SCCn2c(N3CCCCC3)nc3c2c(=O)n(C)c(=O)n3C)n1	0.6	37	0.8	1.6	21
Cn1c(=O)c(C(=O)CN2CCCc3ccccc32)c(N)n(Cc2ccccc2)c1=O	0.1	93*	0.1	1.8	87*
